An excerpt weighted towards active compounds, which were near 3.4% of everything screened.
HIV Env fusion: inhibitors of HIV Env-mediated cell fusion; HeLa-JRFL Env/CEM21 cell fusion, luciferase; inhibition, % at 12.3 µM; 360,000 compounds, 1.1% hits; AID 651610;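 active means mean replicate inhibition score of at least 50 and every replicate individually at or above 50; inconclusive means only one of the two criteria met; inactive means mean below 50 and not all replicates reaching 50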;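 further: 0% = plate neutral controls and 100% = maraviroc near 300 nM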
Wnt act: Wnt/beta-catenin pathway activation; Wnt/beta-catenin reporter cell assay, activator, plate reader; activation, % at 9.35 µM; 300,000 compounds, 1.2% hits; AID 743398; in the data active means activation above about 30%, passing the limit was not always enough; inconclusive means no clear call, values can overlap the other calls;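 further: 0% = neutral control wells and 100% = positive control wells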
MITF act: MITF TRPM1 promoter activation in melanoma cells; activation, % at 12.5 µM; SK-MEL-5 TRPM1-promoter luciferase, 24 h; % of positive control, neutral wells = 0; 300,000 compounds, 0.75% hits;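 active means mean activation of at least 80% with every replicate also reaching 80%; inconclusive means mean reaches 80% but some replicate falls short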;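 further: 0% = neutral control wells and 100% = parthenolide positive control wells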
esBAF inh: blocks esBAF chromatin remodeling in mouse ES cells. reporter increase, % at 12.5 µM. Bmi1-luciferase knock-in reporter, 24 h; 100% = twice the neutral-well signal. AID 602393. 350,000 compounds, 2% hits; in the data active means activation above about 40%; inconclusive means no clear call, values can overlap the other calls;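 further: 0% = median of the plate's neutral control wells and 100% = double that signal; a rise in the Bmi1 reporter signal indicates esBAF inhibition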
miR-122 sensor: miR-122 inhibition in Huh7 cells. 340,000 compounds, 0.3% hits. activation (reporter increase), % at 12.5 µM. Huh7 miR-122 Renilla luciferase sensor, 48 h; neutral wells = 0, positive control = 100;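 active means mean replicate activation score at least 90 and every replicate individually at or above 90; inconclusive means only one of the two criteria met; inactive means neither criterion met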;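 further: higher luciferase means less miR-122 activity so hits act as miR-122 inhibitors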
* hit, by the source's call; i = inactive; ? = inconclusive; nt = no result shown; ! = a repeat was not active; [ ] = another dose, or the depositor's remark.

SMILES | HIV Env fusion | Wnt act | MITF act | esBAF inh | miR-122 sensor
COc1cccc(NC(=O)Nc2ccncc2)c1 | 17 | 1 | 3 | nt | nt
COc1ccccc1Nc1ncnc2c1cnn2-c1cccc(C)c1 | -53 | 35* | nt | ? | 7
COc1ccc(NS(=O)(=O)c2ccc(N3CCOCC3)c(NC(=O)c3cccc(F)c3)c2)cc1 | -5 | nt | -3 | 12 | 190*
O=C(Nc1cccc2ccccc12)/C(=C/c1ccc([N+](=O)[O-])cc1)NC(=O)c1ccccc1 | -177 | -3 | nt | 1 | 238*
O=C(NCCC1=CCCCC1)c1cnc2n(c1=O)CCS2 | -37 | 13 | 0 | 46* | -5
Cc1cc(-c2ccc(C(C)C)c(S(=O)(=O)NCc3ccco3)c2)on1 | -7 | -3 | 12 | 4 | 168*
O=C(C[C@@H]1CC[C@@H]2NC[C@H](O)COC[C@H]2O1)Nc1ccc(-c2ccccc2)cc1 | -2[16.7 µM] | nt | nt | 1 | 2[16.7 µM]
Clc1ccc(CN(CC2CCCO2)C(c2cccs2)c2nnnn2C2CCCC2)cc1 (configuration not stated) | 117* | -7 | 3 | -1 | 23
Clc1nc2c(-c3ccccc3)nnn2c2ccccc12 | 19 | 0 | -57 | -79 | 10
C[C@H](CO)N1C[C@H](C)[C@@H](CN(C)C(=O)Nc2ccc(F)cc2)OCCCC[C@H](C)Oc2ccc(NC(=O)NC3CCCCC3)cc2C1=O | 15[16.7 µM] | nt | nt | 3 | 1[16.7 µM]
Clc1ccc(-n2nnc(-c3cccnc3Cl)n2)cc1Cl | -202 | 30 | 95* | 55* | -7
CC(C)C(=O)Nc1cccc(-c2nc3ccccc3o2)c1 | nt | nt | 26 | 41* | -3
CN1C2=CC=CC=CC2=[N+](C)C12C([N+](=O)[O-])=CC(=[N+]([O-])[O-])C=C2[N+](=O)[O-] (configuration not stated) | -88 | 106* | nt | -6 | 3
Cc1ccc(-c2nnc(Nc3ccc(C(=O)N(C)C)cc3)c3ccccc23)cc1S(=O)(=O)NCC1CCCO1 (configuration not stated) | 13 | 0 | -4 | nt | nt
O=C1NC(=O)/C(=C/c2ccccn2)S1 | -9 | -3 | 7 | 45* | -2
CCC(=O)N[C@H]1CC[C@@H](CC(=O)NCC2CCCCC2)O[C@@H]1CO | -19[16.7 µM] | nt | nt | -3 | 0[16.7 µM]
c1ccc(-c2nnc(SCCC3OCCCO3)o2)cc1 | -34 | 48* | 11 | nt | 0
Cc1ccc(-c2cnc3c(c2)C(=O)N([C@H](C)CO)C[C@@H](C)[C@H](CN(C)C)O3)cc1 | 0[16.7 µM] | nt | nt | 1 | -2[16.7 µM]
COc1ccc(Nc2nc(N)nc(CSc3nnc(N)s3)n2)cc1 | -55 | nt | nt | 10 | -9
Cc1ccsc1C(=O)OCc1cc(=O)n2ccsc2n1 | -95 | 54* | 77 | -9 | -5
COc1ccccc1Cn1c(/C=C/c2ccccc2)nc2ccccc21 | 1 | 38* | 39 | nt | nt
COCCNC(=O)C[C@@H]1C[C@@H]2c3cc(NC(=O)NC4CCCCC4)ccc3O[C@@H]2[C@H](CO)O1 | 11[16.7 µM] | nt | nt | -2 | 5[16.7 µM]
CN(C)C(=O)c1cccc(-c2csc(N3CCC(C(N)=O)CC3)n2)c1 | nt | 16 | nt | nt | nt
NC(=O)C1CCN(c2nc(-c3ccccc3C(F)(F)F)cs2)CC1 | -46 | 14 | 75 | 68* | 3
COc1ccc(-c2cc(=O)c3ccccc3o2)cc1 | nt | -2 | 70 | 63* | 3
SMILES | HIV Env fusion | Wnt act | MITF act | esBAF inh | miR-122 sensor
CCn1c(SCC(=O)NCC2CCCO2)nc2c([nH]c3ccccc32)c1=O (configuration not stated) | 24 | 1 | -16 | nt | nt
COc1cccc(CNc2ccc3c(c2)ncn3C)c1OC | 0 | 6 | 29 | 21 | -2
C[C@@H]1CCCCO[C@H](CN(C)C(=O)C2CCCCC2)[C@@H](C)CN([C@H](C)CO)C(=O)c2cc(NC(=O)Nc3ccc(C(F)(F)F)cc3)ccc2O1 | 5[16.7 µM] | nt | nt | -3 | -6[16.7 µM]
CCOCc1nnc(NC(=O)c2ccc(OC)cc2)s1 | nt | nt | 37 | 53* | 3
c1ccc(N2CCN(c3nc4cc5c(cc4s3)OCCO5)CC2)cc1 | -12 | ? | nt | 48* | -12
Cc1ccccc1N1CC(C(=O)NC2CCCC2)CC1=O (configuration not stated) | -7 | -1 | 2 | -7 | nt
O=C1CC(c2ccccc2)Oc2ccc(Cl)cc21 (configuration not stated) | -11 | 0 | 5 | nt | nt
CCOc1ccc(OCC)c(NC(=O)CSc2nc3ccccc3c(=O)n2C)c1 | 91* | nt | -12 | -9 | -3
O=C(c1ccccc1)c1ccc(Cn2cc(-c3ccccc3)nn2)cc1 | -1 | 3 | 29 | 15 | 3
O=c1cc(-c2ccccc2)oc2cc(O)ccc12 | nt | 4 | 88* | ? | -17
O=C(NNC(=S)Nc1ccccc1)c1ccc2ncccc2c1 | -26 | 0 | 52 | nt | nt
CCNC(=O)C[C@@H]1CC[C@H](NS(=O)(=O)c2ccc(C)cc2)[C@@H](CO)O1 | -29[16.7 µM] | nt | nt | 1 | nt
NC(=O)C1CCN(C(=O)CSc2nc3ccccc3s2)CC1 | -2 | 0 | 16 | 4 | -2
CC(C)NC(=O)N(C)C[C@H]1Oc2ncc(C#CC3CCCCC3)cc2C(=O)N([C@H](C)CO)C[C@H]1C | 22[16.7 µM] | nt | nt | -2 | -7[16.7 µM]
COc1cc(/C=N/N2CCOCC2)ccc1OCc1ccccc1 | -40 | 13 | 53 | 61* | nt
C[C@H]1CN([C@@H](C)CO)C(=O)Cc2cc(NC(=O)NC3CCCCC3)ccc2O[C@@H]1CN(C)S(C)(=O)=O | nt | nt | nt | 6 | 16[16.7 µM]
CNC[C@@H]1OCCCC[C@@H](C)Oc2ccc(NC(=O)c3ccncc3)cc2C(=O)N([C@H](C)CO)C[C@@H]1C | 6[16.7 µM] | nt | nt | -12 | -1[16.7 µM]
O=C(NCCc1cccs1)C1CCC(=O)N(CCc2cccc(F)c2)C1 (configuration not stated) | 2 | 0 | 4 | -5 | -8
COc1ccc(CNC(=O)Nc2ccccc2)cc1 | -44 | 29 | 60 | 29 | -11
COC(=O)C[C@H]1CC[C@H]2[C@H](COc3ccc(NC(=O)c4cccc(Cl)c4)cc3C(=O)N2C)O1 | 11[16.7 µM] | nt | nt | 6 | nt
COc1ccc(-n2cc3ccc([N+](=O)[O-])cc3n2)cc1 | -190 | 41* | 23 | nt | nt
O=S(=O)(NCc1ccccc1)c1ccc(Cl)c(S(=O)(=O)NCc2ccccc2)c1 | 19 | nt | nt | nt | 106*
C[C@@H]1CN([C@H](C)CO)C(=O)c2cc(NC(=O)C3CC3)ccc2O[C@@H]1CN(C)S(=O)(=O)c1ccc(F)cc1 | 11[16.7 µM] | nt | nt | -8 | 6[16.7 µM]
COCC#Cc1cnc2c(c1)C(=O)N([C@H](C)CO)C[C@H](C)[C@@H](CN(C)C(=O)Cc1cccnc1)O2 | -4[16.7 µM] | nt | nt | 4 | -10[16.7 µM]

Bioassay records from PubChem.
